Bioassay records (PubChem)
EPAC2 ant val = Validation qHTS for antagonist of cAMP-regulated guanine nucleotide exchange factor 4 (EPAC2); Rap guanine nucleotide exchange factor 4 (Homo sapiens), Q8WZA2; EPAC2 Rap1B BODIPY-GDP exchange, fluorescence; Potency, µM (top dose mostly 112 µM), for inactives: at the highest dose activity, negative = inhibition, usual class: inhibitors; hit rate 1.7% among 16,000; AID 1645886, 2021;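 further: 100% = activation by cAMP agonist control; nearly all actives have a fitted effect of over 40% in size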
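Normalized against a 6.5 mM cAMP agonist control, compounds were tested on 100 nM EPAC2 exchanging Rap1B-bound BODIPY-GDP (250 nM) for 50 uM GDP. Fluorescence drop (ex 480, em 540 nm) was tracked at room temperature over 30 min at 5-min intervals.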
EPAC1 agonist = Validation qHTS for agonist of cAMP-regulated guanine nucleotide exchange factor 3 (EPAC1); EPAC1 Rap1b BODIPY-GDP exchange, fluorescence; Potency, µM, inactives show max response, positive = active, most hits filed as activators; hit rate 1% among 16,000; AID 1645883, 2021; further: nearly all actives have a fitted effect of over 70% in size
* marks the source's active call; other numbers are inactive results; i = inactive; ? = inconclusive; ! = not active in a repeat; [ ] = another dose, or the depositor's remark. This is a sample that favours compounds with a hit; in the whole collection about 3.1% have one here. The call rests on the fitted dose curve; in most records, active means well fitted curve in the direction sought with a large enough effect; inconclusive means small, poorly fitted or top-dose-only effect, or another doubt; inactive means no such curve, though single readings can be large; an effect the other way counts as inactive or inconclusive. Unless noted, on the % scale 0 is the no-effect control and ±100 the full control effect; potency means the concentration at half of the fitted maximal effect.

SMILES	EPAC2 ant val	EPAC1 agonist
O=c1cnc2cnc(Oc3cccc(Cl)c3)nc2n1Cc1ccc(F)cc1	10µM*	8%
C=CC(C)(C)c1[nH]c2ccccc2c1C1=C(O)C(=O)C(c2c[nH]c3c(CC=C(C)C)cccc23)=C(O)C1=O	45µM*	-14%
C=C[C@]1(C)C[C@@H](OC(=O)CSCCN(CC)CC)[C@]2(C)[C@H](C)CC[C@]3(CCC(=O)[C@H]32)[C@@H](C)[C@@H]1O	1%	-26%
NCCC[C@H](N)CC(=O)N[C@H]1CNC(=O)[C@H]([C@H]2C[C@H](O)N=C(N)N2)NC(=O)C(=CNC(N)=O)NC(=O)[C@H](CO)NC(=O)[C@H](CO)NC1=O	-3%[29.6 µM]	3%
Cc1ncc2c(c1CNS(=O)(=O)c1cccs1)CCN(C(=O)/C=C/c1cc(F)cc(F)c1)C2	-14%	14%
CNC(C)CCC=C(C)C (stereo not drawn)	5%	-14%
COc1cc(-c2noc(C)c2-c2ccc(N(C)C)nc2)cc(OC)c1OC	?	-2%
C=C1C(=O)O[C@H]2[C@H]1CC/C(C)=C\CC[C@@]1(C)O[C@@H]21	22%	-13%
Nc1ncnc2c1ncn2[C@@H]1O[C@H](COP(=O)(O)OP(=O)(O)OP(=O)(O)OP(=O)(O)OC[C@@H]2O[C@H](n3cnc4c(N)ncnc43)[C@@H](O)[C@H]2O)[C@@H](O)[C@H]1O	-1%	19%
O=C(NCc1nnc2n1CCN(Cc1cc(F)cc(F)c1)CC2)c1cccc(F)c1	-25%	5%
NC(=O)[C@@H]1C[C@]2(NC(=O)NC2=O)c2cc(F)ccc2O1	-6%	-22%
N#CCCn1c(=O)c(-c2cccs2)nc2cnc(N3CCOCC3)nc21	29%	63µM*
COc1ccccc1CC(=O)NCC1Cc2cc(F)cc(-c3cncnc3)c2O1 (stereo not drawn)	-20%	3%
C[C@@]12C(=O)OC(=O)[C@@]1(C)[C@@H]1CC[C@@H]2O1	56µM*	-12%
COc1ccc2c(=O)c(OC)c(-c3ccccc3)oc2c1	11µM*	-8%
CN1CCN(CCCN2c3ccccc3Sc3ccccc32)CC1	3%	9%
COc1ccc(C(=O)N2CCC3(CCCN(Cc4cc(C(F)(F)F)cc(C(F)(F)F)c4)C3)CC2)cc1	35µM*	-78%
CCO[C@H]1[C@H](NC(=O)c2cccnc2)c2ccccc2C12CCN(C(=O)c1ccoc1)CC2	0%	-7%
O=C(c1ccncc1)N1CCC2(CC1)CN(c1cccc(-c3ccccc3)c1)C2	-41%	?
O=C(O)[C@H](O)c1ccccc1	-12%	-7%
COC(=O)C1=C(C)NC(C)=C([N+](=O)[O-])[C@H]1c1ccccc1C(F)(F)F	50µM*	-15%
Cc1nc2ccccc2nc1CN1CCOc2ccc(C3(O)CCN(c4ccccc4F)CC3)cc2C1	-15%	0%
Cc1c(CC(C)(C)C(=O)O)n(Cc2ccc(Cl)cc2)c2ccc(F)cc12	45µM*	-9%
FC(F)OC(Cl)C(F)(F)F (stereo not drawn)	i	35µM*
O=c1c(O)c(-c2ccccc2)oc2cc(O)cc(O)c12	?	6%
SMILES	EPAC2 ant val	EPAC1 agonist
Cc1[nH]c2ccccc2c1/C=C/c1ccnc2ccccc12	-5%	?
CC(C)c1ccc(CN2CCC3(CCC(CNC(=O)c4ccn(C)n4)O3)CC2)cc1 (stereo not drawn)	-22%	-13%
CN1CCN(c2ncc3nc(-c4cccs4)c(=O)n(Cc4ccc(F)cc4)c3n2)CC1	2%	13%
CCCCCCCCCCCC(=O)OC[C@@H](O)C1OC[C@H](O)[C@H]1O (stereo partly drawn)	?	-129%
CO[C@H]1C=CO[C@@]2(C)Oc3c(C)c(O)c4c(O)c(c5c(c4c3C2=O)=NC2(CCN(CC(C)C)CC2)N=5)NC(=O)/C(C)=C\C=C/[C@H](C)[C@H](O)[C@@H](C)[C@@H](O)[C@@H](C)[C@H](OC(C)=O)[C@@H]1C	?	-31%
Oc1ccc(/C=C/c2cc(O)cc(O)c2)cc1	50µM*!	?
COCC(=O)Nc1cc(C(=O)N2CCN(C)C(c3ccccc3)C2)c2c(c1)nc(-c1ccncc1)n2C (stereo not drawn)	3%	-9%
COC[C@H](c1ccc(C(F)(F)F)cc1)N1CCN(C2(C)CCN(C(=O)c3c(C)ncnc3C)CC2)C[C@H]1C	-1%	-33%
Cc1ccc(CNc2nc(CN3CCCCC3c3cccnc3)nc3ccccc23)o1 (stereo not drawn)	?	-9%
CCOC(=O)C[C@H]1c2ccccc2S(=O)(=O)N1Cc1cc(OC)c(OC)c(OC)c1	11%	18%
CC1(C)S[C@@H]2[C@H](NC(=O)[C@H](N)c3ccccc3)C(=O)N2[C@H]1C(=O)OCOC(=O)[C@@H]1N2C(=O)C[C@H]2S(=O)(=O)C1(C)C	1%	6%
O=c1c(-c2cccs2)nc2cnc(N3CCOCC3)nc2n1CCc1ccccc1	7%	100µM*
COc1ccccc1N1CCN(c2nc(CNC(=O)c3ccc4c(c3)OCO4)nc3ccccc23)CC1	?	10%
Nc1c(N=Nc2ccc(-c3ccc(N=Nc4cc(S(=O)(=O)O)c5ccccc5c4N)cc3)cc2)cc(S(=O)(=O)O)c2ccccc12	40µM*	-6%
COC(=O)c1c(C)[nH]c(C)c1C(=O)c1ccccc1Cc1ccccc1	79µM*!	4%
CCCN1CCC(=O)N([C@H](COc2ccccc2)CC(C)C)CC1	10%	-17%
COCC1CCCN(Cc2ccc3c(c2)CN(C(=O)c2cc(-c4ccccc4)n[nH]2)CCO3)C1 (stereo not drawn)	-6%	-14%
O=C([C@@H]1C[C@@H](Sc2nc3ccccc3[nH]2)CN1Cc1ccc(Cl)cc1)N1CCN(c2ccccc2F)CC1	-2%	0%
c1ccc(C(NCc2cccnc2)(c2ccccc2)c2ccccc2)cc1	10µM*	?
CN(C)c1ncc2nc(CCc3ccccc3)c(=O)n(-c3ccccc3)c2n1	-1%	112µM*
COc1ccccc1CNc1nc(-c2ccc(N(C)C)cc2)nc2ccccc12	-11%	?
COC1=C(C(=O)O)N2C(=O)[C@@H](NC(=O)[C@H](N)C3=CCC=CC3)[C@H]2SC1	10%	11%
Cc1cccc(C(=O)NCc2nc(-c3cccc(NC(=O)c4ccoc4C)c3)oc2C)n1	-14%	19%
Cc1nn(-c2ccc(F)cc2)c(C)c1CNC(=O)c1ccc(-n2cc(NC(=O)c3ccoc3)cn2)cc1	-16%	-14%
S=C(S)O[C@@H]1C[C@@H]2C[C@H]1[C@@H]1CCC[C@H]21	50µM*	-2%
SMILES	EPAC2 ant val	EPAC1 agonist
COC(=O)N1CCC2(CCCN(c3cccc(-c4ccccc4)c3)C2)CC1	-25%	112µM*
CC(=C\c1ccccc1)/C=C1/SC(=S)N(CC(=O)O)C1=O	?	-31%
NCCCC[C@H](N)C(=O)O	-12%	-3%
CN(C)c1ccc(/C=C/c2ccnc3ccc4ccccc4c23)cc1	?	15%
Cn1cc(CN2CCOc3ccc(C(O)C4CCCCC4)cc3C2)cn1 (stereo not drawn)	?	7%
CN(C)c1ncc2nc(-c3cccs3)c(=O)n(C[C@H]3CCCO3)c2n1	36%	112µM*
COc1ccc(C[C@@H](C)NC[C@H](O)c2ccc(O)c(NC=O)c2)cc1	-1%	1%
Cc1cc(N)c2cc(NC(=O)Nc3ccc4nc(C)cc(N)c4c3)ccc2n1	40µM*	56µM*
Nc1cc(N)cc(N)c1	56µM*	10%
